From paper PMC13494018

B1: design_607_777643b9-bd23-49d1-80ae-2b1434974efa_1231_dldesign_0_cycle1_af2pred (protein)
chain: AEEEKKKKEEEKKRTAENKALAYEEAARHAMEQGEKGSPEQRPAAVERAREFAKRAIEADPKKGAELLKEVEAFAAKWEEEA
B2: design_607_777643b9-bd23-49d1-80ae-2b1434974efa_1959_dldesign_0_cycle1_af2pred (protein)
chain: MEKAEEYLEEAKKALEKAEEYIAKAAADPANRAAYAAKAAQYAQEARILADGLELVDPSMKPEAEELRERARELIKKLAAVL
B3: design_607_777643b9-bd23-49d1-80ae-2b1434974efa_640_dldesign_0_cycle1_af2pred (protein)
chain: AETEKKIKELEKKAHDAYQKAAEYYHDKNLKEAGDLYRKAAKLYAEAAKALAKGEEAPKAEEYEAKAKAYEEEAQKLKA
B4: design_607_777643b9-bd23-49d1-80ae-2b1434974efa_278_dldesign_0_cycle1_af2pred (protein)
chain: SSLTLEASKKSGEAYFLLNEAEFLAKKKGDEETAKKAEEARKKLKEKLDAAKTGAEKLAAALEGLKEAEKIYKEALE
B5: design_607_777643b9-bd23-49d1-80ae-2b1434974efa_1068_dldesign_0_cycle1_af2pred (protein)
chain: MKKKASELMHEAYELAALAEAYPENAEEYYKKAKEYGEEAVKEAEKYDPEYGKKAKERAEKVTKRAKEAVEKYKKEK
B6: design_607_777643b9-bd23-49d1-80ae-2b1434974efa_2023_dldesign_0_cycle1_af2pred (protein)
chain: SAEAAAVKAEVDALTAAAVAATPEEAAKLGSQAAALAYEAAAEYASLSAREKDPEKAAEYKALADALREAARAARDRVAAAIAAKLA
B7: design_607_777643b9-bd23-49d1-80ae-2b1434974efa_321_dldesign_0_cycle1_af2pred (protein)
chain: SKIYEEKKKEIEEAAEKAKELAKKDPEKGRKYLKEKNKKFKEFVEKLKADPKTKADAEKILKEASKKSAEVYEVIAEEEQKKRRE
B8: design_607_777643b9-bd23-49d1-80ae-2b1434974efa_649_dldesign_0_cycle1_af2pred (protein)
chain: DAAKAAAKAFAAGAIKLAEKLAKEYPEIAATMKEAIAAAKEAAKLADTDAAAGKAAASAANFTVLEAYAEAKA
B9: design_607_777643b9-bd23-49d1-80ae-2b1434974efa_981_dldesign_0_cycle1_af2pred (protein)
chain: MAEEAKKKLEQAAKLMAIAYETLAAGERGLATPEELKEAAKKAEEAAKLAKEVGKVTPEKEYYEKAAKRAEKVAKRLKELAKKIEE
B10: design_607_777643b9-bd23-49d1-80ae-2b1434974efa_1207_dldesign_0_cycle1_af2pred (protein)
chain: AVAEAAQYAQEARQYAAEAEYLGKKYGKKNKEIKKYAEKAKEAAKKAREAAKKGDLEAAKEYAKKAKELAEKAEELAKKEEE
B11: design_607_777643b9-bd23-49d1-80ae-2b1434974efa_1995_dldesign_0_cycle1_af2pred (protein)
chain: EKEKELKEEVKEAGKRAEERVSRRAAKATNQQQKEATKALADNAIASIRKLAEEKGKETGKEEEFKKLAEEAEKKISAIVEAV
B12: design_607_777643b9-bd23-49d1-80ae-2b1434974efa_1383_dldesign_0_cycle1_af2pred (protein)
chain: DGEEFLKKLKERGELIKKKYPVAAEEITKITDEAVKVAQKGIEDPEKFEEYKKEATDLLHKAREIGAEKEVEAKL
B13: design_607_777643b9-bd23-49d1-80ae-2b1434974efa_1961_dldesign_0_cycle1_af2pred (protein)
chain: SEEEAKKKAEKAAEEAKKLAKEGAKFPEKAEELTEKAKEIAKELAKAGFPKLGSEAAAAAHEAQAEANLKKR
B14: design_607_777643b9-bd23-49d1-80ae-2b1434974efa_1990_dldesign_0_cycle1_af2pred (protein)
chain: MKEIIKLESESLRKLVRVAREVAEADPSLKPLAEEAILAAADNPEEGAKKVEELAKASLKVEGGEEYAKKLKEVAEKLKEVEEIYK
B15: design_607_777643b9-bd23-49d1-80ae-2b1434974efa_1562_dldesign_0_cycle1_af2pred (protein)
chain: GKELLEKIKKLSEEAVFATADDPEKGKEKLEEAKKLVKEAEKLPEAPKAKEALEKAEKVSKSIIEDIEKAK
B16: design_607_777643b9-bd23-49d1-80ae-2b1434974efa_529_dldesign_0_cycle1_af2pred (protein)
chain: NLGEKASKATKVLVDAAKEIAKKAGEEAKAKAAAALVTLFSLFEDPEKAAKEAKALVPEKAKPIVEKAAKEADKLLN
B17: design_607_777643b9-bd23-49d1-80ae-2b1434974efa_1467_dldesign_0_cycle1_af2pred (protein)
chain: AEERAKKVIKEAEELRKEAIALAEKYKENPEVRKLAVEAAHYALLAISAAKAGVKFLPYAEEYLKKAKELYEKGKALAEALEKEKEEK
B18: design_607_777643b9-bd23-49d1-80ae-2b1434974efa_665_dldesign_0_cycle1_af2pred (protein)
chain: MKETEEEIKKIEEEAKELAEKGKEKSVEEFKKEMVKFIFSLADEGAHPEAISSAARIAKESYEKLKKKEEEEKK
B19: design_607_777643b9-bd23-49d1-80ae-2b1434974efa_139_dldesign_0_cycle1_af2pred (protein)
chain: NEEQKKLAEEAIEEIKRLQEKAFDAVGAGDIEEAKKYLEEMEKVAKETAAKVPPEYAKKVLEALEKAKKAVESAIKAAEENEK
B20: design_607_777643b9-bd23-49d1-80ae-2b1434974efa_1902_dldesign_0_cycle1_af2pred (protein)
chain: DVEKVAKEAIEKLEEYGKRVPELAPEAKKAIERVKRRKEEGEKNPKFAPASIEAIKDTAENLKKKAEKLEKA
B21: design_607_777643b9-bd23-49d1-80ae-2b1434974efa_37_dldesign_0_cycle1_af2pred (protein)
chain: SSNKETADAIRDAVKAAQEVGKLAKEKLSPEEAKAVADELNKAIFDLVDTAASEGVDGAKAAAADVKAKVEKLKKEIAAKAAAA
B22: design_607_777643b9-bd23-49d1-80ae-2b1434974efa_1448_dldesign_0_cycle1_af2pred (protein)
chain: AAAEEARKAAITAAADTLAEADGDVYLAANELAKKVGPEAGKAILEKAKAARKEALAAIKEDPAAGAALAKRKGEEILKEAKELIEKA
B23: design_607_777643b9-bd23-49d1-80ae-2b1434974efa_1637_dldesign_0_cycle1_af2pred (protein)
chain: MEKDEALVERAFEAGGELFEKYPEGSKIASAMIRAATIARKDPEAGLEYLRERGLELGEEVAEEATERFRKILEEL
B24: design_607_777643b9-bd23-49d1-80ae-2b1434974efa_1699_dldesign_0_cycle1_af2pred (protein)
chain: SEKVEEVAKKEAEKIKEVAKKYGIEEEGKKAVERLKKKAEEAKKWKKPEIGAESVKTYGEGALKSVEILGKKKAA
B25: design_607_777643b9-bd23-49d1-80ae-2b1434974efa_839_dldesign_0_cycle1_af2pred (protein)
chain: AAAAAKAQADAILADAKAKAAEALKKDPKTGAEEAAKIYRAAAAKLRALGAEVADDPEAVAYLSKVAAELYELAAEYASKAARL
B26: design_607_777643b9-bd23-49d1-80ae-2b1434974efa_280_dldesign_0_cycle1_af2pred (protein)
chain: GAEKEKAEKIAKEKLAEGKKLAEEAKKGTPEEAKKKRKEFLEELKKLAKEGTPYLAKLLAKVAAEVSEAFAEAYAEALRK
B27: design_607_777643b9-bd23-49d1-80ae-2b1434974efa_1839_dldesign_0_cycle1_af2pred (protein)
chain: GMEAGKKALAEADKAGAAAIAAAKAGDVKAASAAAGEAYFYLAEAYVEFGPEADEEIKAKRQALLDALKKATAEAAA
B28: design_607_777643b9-bd23-49d1-80ae-2b1434974efa_1272_dldesign_0_cycle1_af2pred (protein)
chain: EEAFKEAGEKALEYAEKVLKLAKKEPEVLEKAEKGLELLKKGIETGDKDLLVKARSYFLQVASYASPEVAEVAEKAAEYIDEAYILLS
B29: design_607_777643b9-bd23-49d1-80ae-2b1434974efa_1601_dldesign_0_cycle1_af2pred (protein)
chain: ASEEVKKQAEASSAAYREAKKVAKYVKANAADPKAAEIAKKANALIEEAMTGDAETAEKKTKEIAKLAKE
B30: design_607_777643b9-bd23-49d1-80ae-2b1434974efa_2143_dldesign_0_cycle1_af2pred (protein)
chain: GMEEEEKRREELKKKAEELIKKAHEAYENSAEASVTNKEAAEIYREAAKLYKKAAEAYRSGEKVEEGEKYEEEAKAKEKEAKALLEK
B31: design_607_777643b9-bd23-49d1-80ae-2b1434974efa_1871_dldesign_0_cycle1_af2pred (protein)
chain: DMKEEAKKVAKEAKEVAKKVYELDPAKGSELSAKIHEAEALVKHPKFAEEGLKELKETLKKAKELLKKLE
B32: design_607_777643b9-bd23-49d1-80ae-2b1434974efa_1377_dldesign_0_cycle1_af2pred (protein)
chain: AEVAALVKKASEAMGEARFNANAAEKIPEEAEEYAKKAEEAIKAFRDALAQIRALAAEASPETLAAADRAEARLKELEKKVKEALKK
B33: design_607_777643b9-bd23-49d1-80ae-2b1434974efa_21_dldesign_0_cycle1_af2pred (protein)
chain: MEVEKLRKKAVEEAKKGGLGTPEEAREKRKKAEELLKEMKKAGATEEEVAKAATEAAEAYVEAKNEKYLKE
B34: design_607_777643b9-bd23-49d1-80ae-2b1434974efa_1238_dldesign_0_cycle1_af2pred (protein)
chain: SLKEALLEEAKEAIKAAKAGDASKVAAETLEMRSAAEALAKDDEEAKKFAEKTRKALELLRKDPEKGLKYAEEVAKEIIKAIE
B35: design_607_777643b9-bd23-49d1-80ae-2b1434974efa_1186_dldesign_0_cycle1_af2pred (protein)
chain: KEAEIKAEAQALIDAVRAAAAAAVALAADPAAARALLTAAIGKVLEGSKEAASLALPEAVAIAREAGAAAEAAHAAAA
B36: design_607_777643b9-bd23-49d1-80ae-2b1434974efa_648_dldesign_0_cycle1_af2pred (protein)
chain: SEEERRRREEAYRELSEALREARELGKRLKEAGADPEVIKRLSELLAEISETLAELRAGLANEEEIERAKEAAREALELAREELERL
B37: design_607_777643b9-bd23-49d1-80ae-2b1434974efa_351_dldesign_0_cycle1_af2pred (protein)
chain: SEEEAKKLAEEAAKKAREAAEEAEKLAKEAEKIGNKKIANKLYAYAERLKNVAESVELHAGDKEYAEKGLEVTEKLRKKAKELYKEAK
B38: design_607_777643b9-bd23-49d1-80ae-2b1434974efa_1681_dldesign_0_cycle1_af2pred (protein)
chain: HMTPEQIAAAKATAAAAAALAANAATTTQAQITAVMDAAAAAMPEFADTFATLRATMLANYADKAGVAKGLAAVARMLAASAKAAE

These binders were tested against VTCN1, Q7Z7D3.
VTCN1, Q7Z7D3, sequence (Q7Z7D3 whole entry): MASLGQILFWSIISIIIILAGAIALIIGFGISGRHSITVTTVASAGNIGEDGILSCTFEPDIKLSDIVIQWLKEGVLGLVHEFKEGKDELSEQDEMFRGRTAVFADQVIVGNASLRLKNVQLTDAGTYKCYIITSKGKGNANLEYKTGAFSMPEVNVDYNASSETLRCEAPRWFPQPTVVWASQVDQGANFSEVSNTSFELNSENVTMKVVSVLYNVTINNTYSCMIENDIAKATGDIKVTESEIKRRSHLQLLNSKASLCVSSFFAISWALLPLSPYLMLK

Binding in a display sort, inactive:
B1 not found, B2 not found, B3 not found, B4 not found, B5 not found, B6 not found, B7 not found, B8 not found, B9 not found, B10 not found, B11 not found, B12 not found, B13 not found, B14 not found, B15 not found, B16 not found, B17 not found, B18 not found, B19 not found, B20 not found, B21 not found, B22 not found, B23 not found, B24 not found, B25 not found, B26 not found, B27 not found, B28 not found, B29 not found, B30 not found, B31 not found, B32 not found, B33 not found, B34 not found, B35 not found, B36 not found, B37 not found, B38 not found
